Data: PubChem BioAssay (NCI)
About 79,000 compounds went through this panel and 15% of them were active in at least one assay; those are over-represented in the sample as a whole. A number with no mark means an inactive call. Activity calls are given as the source filed them. No stated cut-off is given here; in the data, active means growth inhibition above about 70%; inactive means the rest.

Test: NCI Yeast Anticancer Drug Screen. Data for the sgs1 mgt1 strain (AID 161);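 further: 0% = growth of cultures given vehicle only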
Details: S. cerevisiae sgs1 mgt1 strain, at 50.0 µM, stronger effect = higher value
Procedure, shortened: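 Read-out: growth inhibition vs vehicle controls. Cells: mutant yeast strain deficient in DNA damage repair.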

Compound | growth inhibition
CC(C)OP(=O)(OC(C)C)c1ccc2c(c1)OCCOCCOCCOCCO2 | 9.2%
O=C(OCC1OC(n2nc(SCc3ccccc3)c(=S)[nH]c2=O)C(OC(=O)c2ccccc2)C1OC(=O)c1ccccc1)c1ccccc1 (centres undefined) | 14.2%
CCNC(=O)CCN(C(=O)O)S(=O)(=O)c1ccc(NC(=O)c2ccccc2)cc1 | -2.55%
Cc1ccc(C(C)C)c(OCC2=NCCN2C)c1 | 3.35%
C=C(C(=O)O)C1CC[C@@]2(C)CC(O)CC(=C)C2C1 (some centres undefined) | -8.1%
O=C1CCC2=NCc3c(ccc4ccccc34)N12 | -12.9%
O=c1c(O)c(O)c1=O | 0.8%
Cc1cc(=O)c2cc(-c3ccccc3)ccc2[nH]1 | -13.4%
N#Cc1nc(COCc2ccccc2)oc1N | -5.45%
COC(=O)c1ccc(/C=C/c2cc(O)ccc2O)cc1 | 56.6%
O=S(=O)(SSS(=O)(=O)c1ccc(Cl)c(Cl)c1)c1ccc(Cl)c(Cl)c1 | 5.85%
CCCCOC(=O)CNC(=O)c1ccc(C)c(OCc2ccccc2)c1[N+](=O)[O-] | 6.1%
COC1C2CC3C4(CCC5C6(C)CCCC53C(C14)N(C)C6)CC21CCC23C4C=C5C6=C(CCC5(CC42)C3O1)C1(C)CC(C6)CN(C)C1 (centres undefined) | 22.9%
O=c1cc(C=Nc2ccc(-c3csc(-c4ccccc4)n3)cc2)[nH]c(=S)[nH]1 | 97.7% (active)
C1OC2OC3OCOC3C2O1 (centres undefined) | -2.1%
O=C1CCNC(=O)N1 | 4.75%
CC1(C)NC(=O)N(CCCCCCN2C(=O)NC(C)(C)C2=O)C1=O | 5.85%
CC(Br)C(=O)n1c2ccccc2c2ccccc21 (centres undefined) | 19.8%
COC(=O)c1ccc(SCCC(=O)CO)cc1 | -4.6%
S=C(Nc1ccccc1)Nc1ccc(NC(=S)Nc2ccccc2)cc1 | -3.6%
NCCCOC12CC3CC(CC(C3)C1)C2 | 38.8%
O=C(CC(=O)Nc1ccccc1)N/N=C/c1cc(N=Nc2ccc(Br)cc2)ccc1O | 53%
CCOC(=O)c1nc(C)oc1C(=O)OCC | -14.6%
O=c1oc2c(Cl)cc(Cl)cc2cc1-c1nc2ccccc2[nH]1 | 15.6%
